Consider 26 compounds from ChEMBL document CHEMBL4513216, “Probing the Open Global Health Chemical Diversity Library for Multistage-Active Starting Points for Next-Generation Antimalarials” (ACS Infect Dis, 2020).

Molecules are shown by their SMILES. In all, about 69,000 compounds went through this assay and about 8,600 (12%) showed an effect of 50% or more. The full list was thinned out, with strong results kept by preference.

For this experiment, the system named is Plasmodium berghei. Put plainly: Screen against P. berghei liver stage (PbLuc), transformed with Luciferase, at 10uM. Type of experiment: functional, HepG2. Conditions: tested at 10 uM.
On to `CN(C)C(=O)CC1CC2(CCN(CC3CC3)CC2)c2cc(F)ccc21` (stereo unspecified), for which the INHIBITION is recorded as 35.3%. The same measure for `Cc1nn(CC(=O)O)c2nccc(-c3ccc(F)cc3)c12`: 39.5%; for `Cc1cccc(=O)n1CCCNc1nc(N(C)C)nc2c1CCNCC2`: 7.93%; for `Cc1nc(C)c(C(=O)N2CCCc3c(F)cccc32)o1`: 35.2%.

Turning to `CN(Cc1ccc2c(c1)OCCO2)Cc1nnnn1-c1ccccc1`, the INHIBITION stood at 51.2%. The same measure for `COc1ccc2[nH]c3c(c2c1)CN(c1cc(NCCO)nc(N)n1)CC3`: 54.8%; for `Cn1cccc1C(=O)N1C[C@@H]2C[C@@H](c3nnc(C4CC4)o3)O[C@@H]2C1`: 43.9%; for `O=C(c1ccc2cc[nH]c2c1)N1CCC(Nc2cccnn2)CC1`: 11.4%.

Regarding `COc1cccc(C2CCN(c3ccc4cc[nH]c4n3)C2)c1OC` (stereo unspecified), the INHIBITION was 89.9%. The same measure for `CC(C)[C@@H]1CN(CC(=O)NCc2ccco2)C[C@H]1NS(=O)(=O)N(C)C`: 27.8%; for `CC(=O)N1CCOCC(Cc2ccc3c(ccn3C(C)=O)c2)C1` (stereo unspecified): 12.59%; for `Cc1ccccc1-n1cc(-c2ccnc(N3CCCC(CN)C3)n2)cn1` (stereo unspecified): -29.6%.

For `Cc1cnc(Nc2cccc(C3CCCN3Cc3cn(C)nc3C)n2)s1` (stereo unspecified), the INHIBITION turned out to be 64.5%. The same measure for `Cc1nc(C)n(CC2CN(Cc3cccc4ccccc34)CCO2)n1` (stereo unspecified): 37.4%. `CC(NC(=O)CN(C)C(C)C)c1ccc(Oc2cccnc2)c(F)c1` (stereo unspecified): the INHIBITION is given as 23.5%. Consider `CN(Cc1ccncc1)C1COC2(CCN(Cc3cccs3)CC2)C1` (stereo unspecified), for which the INHIBITION turned out to be 4.57%. With `O=C(NC1(c2nnn(CCO)n2)CCCC1)c1ccccc1`, the INHIBITION is -16.2%. For the compound `CCCc1noc(C[S+]([O-])CC(=O)NCc2ccccc2)n1` (stereo unspecified), the INHIBITION is recorded as 23.2%.

On to `CCS(=O)(=O)NC(CCSC)C(=O)Nc1ccccc1C` (stereo unspecified), for which the INHIBITION amounted to 20%.

Turning to `Cc1cc(C(=O)NCc2c(C)nn(C)c2C)nc(N2CCOCC2)n1`, the INHIBITION is listed as 12.9%.

With `c1ccc(-c2nc(CN3CCCC(Cn4cncn4)C3)cs2)cc1` (stereo unspecified), the INHIBITION is -7.35%. The same measure for `CS(=O)(=O)N1C[C@@H]2C[C@H](C(=O)N3CCOCC3)[C@H](C1)O2`: 0.112%; for `Cc1cnc(NC(=O)N2CCCCCC2)s1`: -9.54%; for `CSc1ccccc1C(=O)NCCC(O)c1ccco1` (stereo unspecified): 45.7%.

`CC(C)COc1cncc(N(C)C2CCN(c3ncccn3)CC2)n1`: the INHIBITION was 21.2%. `O=C(CN1C=Nc2ccccc2S1(=O)=O)NCCCc1ccccc1`: the INHIBITION was found to be 55.2%.
